Source: ChEMBL document CHEMBL1961873, “Compounds: GSK PKIS; Assays: Nanosyn kinase panel” (2012)

Tests used:
[1] = target: Sphingosine kinase 1 (Homo sapiens) (UniProt Q9NYA1); settings: at 1 µM;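 note: mean SPHK1 inhibition value reported from the GSK PKIS kinase panel screen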
[2] = target: T1, Sphingosine kinase 2 (Homo sapiens) (UniProt Q9NRA0); settings: at 0.1 µM
T1 sequence (whole entry): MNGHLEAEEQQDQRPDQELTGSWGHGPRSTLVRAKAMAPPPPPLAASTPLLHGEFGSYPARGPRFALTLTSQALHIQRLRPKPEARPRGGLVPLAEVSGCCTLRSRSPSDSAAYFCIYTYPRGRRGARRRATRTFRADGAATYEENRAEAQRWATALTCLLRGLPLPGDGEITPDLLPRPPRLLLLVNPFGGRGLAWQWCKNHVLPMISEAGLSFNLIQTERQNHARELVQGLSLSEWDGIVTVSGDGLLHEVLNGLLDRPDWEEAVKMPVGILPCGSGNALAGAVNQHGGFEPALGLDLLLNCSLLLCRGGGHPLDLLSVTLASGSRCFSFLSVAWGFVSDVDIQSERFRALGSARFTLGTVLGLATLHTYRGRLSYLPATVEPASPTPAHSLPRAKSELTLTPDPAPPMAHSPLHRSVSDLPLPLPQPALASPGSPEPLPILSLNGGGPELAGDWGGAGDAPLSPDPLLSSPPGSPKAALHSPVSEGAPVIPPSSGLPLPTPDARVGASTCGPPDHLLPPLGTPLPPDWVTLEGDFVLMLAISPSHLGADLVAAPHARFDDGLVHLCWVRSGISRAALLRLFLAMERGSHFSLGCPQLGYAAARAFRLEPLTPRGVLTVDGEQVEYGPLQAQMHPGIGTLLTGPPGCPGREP

[3] = target: T1, Sphingosine kinase 2 (Homo sapiens); settings: at 1 µM
[4] = target: Casein kinase II subunit alpha (Homo sapiens) (UniProt P68400); settings: at 0.1 µM
[5] = target: Casein kinase II subunit alpha (Homo sapiens) (UniProt P68400); settings: at 1 µM
[6] = target: T2, Inhibitor of nuclear factor kappa-B kinase subunit alpha (Homo sapiens) (UniProt O15111); settings: at 0.1 µM
T2 sequence (whole entry): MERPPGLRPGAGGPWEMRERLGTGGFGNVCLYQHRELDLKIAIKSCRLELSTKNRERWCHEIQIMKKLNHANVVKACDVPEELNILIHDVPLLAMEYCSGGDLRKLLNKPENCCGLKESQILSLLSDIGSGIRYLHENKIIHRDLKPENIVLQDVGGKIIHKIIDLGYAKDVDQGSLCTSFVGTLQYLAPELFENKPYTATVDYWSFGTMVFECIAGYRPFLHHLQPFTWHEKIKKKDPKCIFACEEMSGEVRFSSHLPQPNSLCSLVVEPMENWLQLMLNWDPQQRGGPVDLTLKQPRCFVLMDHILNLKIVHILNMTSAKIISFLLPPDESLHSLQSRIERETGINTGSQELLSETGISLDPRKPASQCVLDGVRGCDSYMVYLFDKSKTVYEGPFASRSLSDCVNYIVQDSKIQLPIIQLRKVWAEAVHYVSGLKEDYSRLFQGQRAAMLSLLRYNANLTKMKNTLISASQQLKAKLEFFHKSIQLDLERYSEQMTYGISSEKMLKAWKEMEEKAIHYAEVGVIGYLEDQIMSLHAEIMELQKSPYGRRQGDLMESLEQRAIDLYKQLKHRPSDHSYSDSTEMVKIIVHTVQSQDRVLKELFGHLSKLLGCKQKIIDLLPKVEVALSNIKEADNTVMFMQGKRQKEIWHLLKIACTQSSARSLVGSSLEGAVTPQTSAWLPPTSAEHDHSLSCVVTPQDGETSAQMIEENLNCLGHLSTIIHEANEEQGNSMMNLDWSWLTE

[7] = target: T2, Inhibitor of nuclear factor kappa-B kinase subunit alpha (Homo sapiens); settings: at 1 µM
[8] = target: T3, Inhibitor of nuclear factor kappa-B kinase subunit beta (Homo sapiens) (UniProt O14920); settings: at 0.1 µM
T3 sequence (whole entry): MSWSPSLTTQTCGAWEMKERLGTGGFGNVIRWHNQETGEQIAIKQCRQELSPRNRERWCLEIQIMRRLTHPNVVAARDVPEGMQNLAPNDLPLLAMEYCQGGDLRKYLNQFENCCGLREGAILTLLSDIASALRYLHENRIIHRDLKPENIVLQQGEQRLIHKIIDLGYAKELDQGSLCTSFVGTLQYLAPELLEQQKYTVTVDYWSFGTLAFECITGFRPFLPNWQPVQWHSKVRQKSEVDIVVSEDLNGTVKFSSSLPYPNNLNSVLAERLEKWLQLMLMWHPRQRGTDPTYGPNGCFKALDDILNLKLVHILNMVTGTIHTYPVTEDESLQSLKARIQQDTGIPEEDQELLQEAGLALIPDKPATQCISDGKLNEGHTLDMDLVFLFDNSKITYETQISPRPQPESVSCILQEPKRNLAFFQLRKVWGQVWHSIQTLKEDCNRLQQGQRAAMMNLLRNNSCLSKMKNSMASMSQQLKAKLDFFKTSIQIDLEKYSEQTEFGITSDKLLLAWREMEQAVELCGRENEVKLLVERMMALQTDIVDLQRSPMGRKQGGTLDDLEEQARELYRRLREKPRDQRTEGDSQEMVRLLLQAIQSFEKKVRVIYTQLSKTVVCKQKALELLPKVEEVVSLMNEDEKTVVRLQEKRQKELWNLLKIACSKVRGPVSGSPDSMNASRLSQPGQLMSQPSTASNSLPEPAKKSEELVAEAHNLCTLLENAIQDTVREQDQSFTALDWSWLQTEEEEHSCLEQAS

[9] = target: T3, Inhibitor of nuclear factor kappa-B kinase subunit beta (Homo sapiens); settings: at 1 µM
[10] = target: T4, Inhibitor of nuclear factor kappa-B kinase subunit epsilon (Homo sapiens) (UniProt Q14164); settings: at 0.1 µM;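 note: mean inhibition of IKKε reported, from the GSK PKIS dataset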
T4 sequence (whole entry): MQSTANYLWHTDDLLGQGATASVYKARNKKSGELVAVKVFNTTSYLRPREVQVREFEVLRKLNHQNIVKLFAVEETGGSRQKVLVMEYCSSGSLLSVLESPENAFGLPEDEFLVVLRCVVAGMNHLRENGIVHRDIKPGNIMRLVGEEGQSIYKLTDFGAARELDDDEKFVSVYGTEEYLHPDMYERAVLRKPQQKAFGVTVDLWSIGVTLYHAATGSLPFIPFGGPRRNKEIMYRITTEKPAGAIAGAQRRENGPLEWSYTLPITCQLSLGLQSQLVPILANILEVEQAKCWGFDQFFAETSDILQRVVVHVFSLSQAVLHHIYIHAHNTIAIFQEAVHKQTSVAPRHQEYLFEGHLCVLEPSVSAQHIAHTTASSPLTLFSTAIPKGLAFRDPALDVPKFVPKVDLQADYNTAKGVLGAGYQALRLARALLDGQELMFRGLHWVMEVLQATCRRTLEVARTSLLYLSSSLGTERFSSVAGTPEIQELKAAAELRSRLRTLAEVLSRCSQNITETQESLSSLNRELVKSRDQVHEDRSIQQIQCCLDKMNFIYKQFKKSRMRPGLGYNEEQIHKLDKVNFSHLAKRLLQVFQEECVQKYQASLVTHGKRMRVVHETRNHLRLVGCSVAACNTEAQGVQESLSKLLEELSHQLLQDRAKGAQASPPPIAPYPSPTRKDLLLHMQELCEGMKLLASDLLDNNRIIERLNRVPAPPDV

Chain of Casein kinase II subunit alpha (Homo sapiens) (P68400 whole entry, looked up): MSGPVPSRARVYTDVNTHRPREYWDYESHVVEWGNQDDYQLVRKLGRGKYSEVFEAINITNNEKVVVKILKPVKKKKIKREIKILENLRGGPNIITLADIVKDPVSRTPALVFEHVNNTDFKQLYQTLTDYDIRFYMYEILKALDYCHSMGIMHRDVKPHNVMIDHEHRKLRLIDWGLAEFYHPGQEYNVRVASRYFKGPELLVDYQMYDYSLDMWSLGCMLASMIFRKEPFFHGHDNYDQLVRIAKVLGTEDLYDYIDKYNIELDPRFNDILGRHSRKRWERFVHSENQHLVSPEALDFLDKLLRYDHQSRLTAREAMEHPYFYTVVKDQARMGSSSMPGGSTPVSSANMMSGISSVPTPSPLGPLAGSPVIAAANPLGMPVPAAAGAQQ
Chain of Sphingosine kinase 1 (Homo sapiens) (Q9NYA1 whole entry): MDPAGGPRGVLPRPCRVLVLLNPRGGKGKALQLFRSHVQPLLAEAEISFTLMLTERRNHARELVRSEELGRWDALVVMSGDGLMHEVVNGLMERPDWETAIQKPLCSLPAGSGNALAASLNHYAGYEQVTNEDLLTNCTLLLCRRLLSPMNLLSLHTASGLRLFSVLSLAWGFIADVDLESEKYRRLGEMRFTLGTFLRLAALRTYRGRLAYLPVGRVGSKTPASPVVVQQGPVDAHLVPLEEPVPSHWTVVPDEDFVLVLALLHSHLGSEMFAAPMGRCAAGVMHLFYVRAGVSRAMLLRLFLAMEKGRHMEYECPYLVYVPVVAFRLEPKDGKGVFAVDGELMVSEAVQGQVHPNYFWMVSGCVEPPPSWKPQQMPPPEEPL

Row | Structure (SMILES) | inhibition [1] | inhibition [2] | inhibition [3] | inhibition [4] | inhibition [5] | inhibition [6] | inhibition [7] | inhibition [8] | inhibition [9] | inhibition [10]
1 | COc1ccc(-c2cc3c(N)ncnc3o2)cc1 | 0.27% | 0.92% | -0.08% | 4.9% | 14.2% | -1.6% | -3.79% | -0.63% | 6.4% | -2.31%
2 | CNC(=O)c1cncc(/C=C/c2ccccc2Cl)c1 | -2.41% | 0.11% | -0.01% | 0.75% | 8.72% | 2.99% | -3.09% | -0.46% | 1.87% | 2.76%
3 | COC(=O)c1sc(-n2cnc3cc(OC)c(OC)cc32)cc1OCc1ccccc1C(F)(F)F | 1.91% | 0.14% | -2.19% | 0.66% | -0.18% | 3.9% | 5.32% | 5.59% | 4.11% | 3.88%
4 | NS(=O)(=O)c1ccc(Nc2ncc(-c3ccccc3)o2)cc1 | 0% | -1.43% | -1.09% | 3.56% | 10.3% | 6.23% | 15.3% | 3.35% | 11.7% | 4.43%
5 | CN1CCC(n2cnc(-c3ccc(F)cc3)c2-c2ccnc(N)n2)CC1 | -3.49% | 0% | -1.67% | 8.38% | 42.7% | 1.97% | 6.98% | 4.41% | 4.02% | 3.07%
6 | COC(=O)Nc1nc2ccc(S(=O)(=O)c3ccc(NC(=O)Nc4cc(C(F)(F)F)ccc4F)cc3)cc2[nH]1 | -2.79% | -0.31% | 0.98% | -0.42% | -2.21% | 6.4% | 2.23% | 5.3% | 7.84% | 2.8%
7 | c1cc(-c2cnn3nc(N4CCOCC4)ccc23)nc(NC2CC2)n1 | 0.41% | 0% | 1.66% | 1.46% | 7.14% | 6.71% | 15.7% | 3.81% | 5.82% | 2.67%
8 | c1ccc(-c2nc3n(c2-c2ccc4c(c2)OCO4)CCC3)nc1 | 0.44% | -0.36% | 0% | 0.8% | 1.12% | 0.69% | -5.83% | 3.06% | -0.72% | 1.33%
9 | CCN(CC)S(=O)(=O)c1ccc(OC)c(Nc2ncc(-c3ccccc3)o2)c1 | -3.4% | -1.48% | 0.49% | 2.99% | 15.1% | 3.54% | -6.23% | 0.24% | -0.16% | 2.98%
10 | COc1ccc(-c2oc3ncnc(N)c3c2-c2ccc(NC(=O)Nc3cc(C(F)(F)F)ccc3F)cc2)cc1 | -0.9% | 0.08% | 0.05% | 6.63% | 16.7% | 1.18% | 2.5% | 7.03% | 5.27% | 8.13%
11 | COc1cc(/C=N/Nc2ncnc3[nH]ncc23)ccc1O | -2.47% | 0.06% | 0.42% | 8.38% | 34.8% | 14.9% | 62% | 5.05% | 13.6% | 0.87%
12 | Nc1nc(-c2ccc(F)cc2)c(-c2ccc3ncccc3n2)s1 | -1.38% | -1.13% | -1.05% | 6.47% | 13% | 2.92% | 5.46% | 5.24% | 4.99% | 6.57%
13 | COc1ccc(-c2cc(-c3c[nH]nc3-c3ccccn3)ccn2)cc1 | 0.76% | -1.45% | -1.01% | 5.84% | 8.65% | -3.06% | 10.5% | 7.11% | 8.08% | 7.81%
14 | Cc1ccc2c(-c3ccnc(Nc4ccccc4)n3)c(-c3ccc(F)cc3)nn2n1 | 1.05% | -1.64% | 0% | 1.08% | -2.67% | 5% | 0.7% | 4.32% | 1.74% | 1.25%
15 | COc1cc2c(cc1Nc1nc(Nc3ccsc3C(N)=O)c3cc[nH]c3n1)N(C(=O)CN(C)C)CCC2(C)C | 1.56% | -0.3% | -2.8% | 39.4% | 75.3% | 5.27% | 0.27% | 8.68% | 6.07% | 10.8%
16 | FC(F)(F)c1cccc(-c2nn3ncccc3c2-c2ccnc(Nc3ccc4c(c3)OCCO4)n2)c1 | 1.14% | 0.13% | -0.65% | 0.21% | -1.98% | 3.23% | 0.65% | 2.71% | 0.36% | 2.48%
17 | COc1ccc(-c2nn3ncccc3c2-c2ccnc(Nc3ccc4c(c3)OCCO4)n2)cc1 | -0.22% | -0.07% | 0.39% | 7.89% | 3.92% | 6.88% | 1.71% | 3.03% | 1.7% | 1.54%
18 | CS(=O)(=O)CCNCc1coc(-c2ccc3ncnc(Nc4ccc(OCc5ccccc5)cc4)c3c2)c1 | -1.49% | 0% | -0.98% | 1.05% | 6.53% | 4.1% | 2.85% | 3.35% | 5.11% | 4.2%
19 | O=S(=O)(CCNCc1ccc(-c2ccc3ncnc(Nc4ccc(OCc5cccc(F)c5)c(Cl)c4)c3c2)o1)c1ccccc1 | -5.05% | -0.55% | 0.69% | 10.6% | 5.49% | 2.96% | -0.88% | 6.77% | 7.07% | 12%
